Inconclusive results are not listed. Calls of active or inactive are those of the source. Rule for the calls, unless noted: active = hit-call score of the fitted dose curve at least 0.9, where 1 is the maximum; inactive = score below 0.9.
Experiments:
[1] = read-out: Interleukin-8 (IL8), CXCL8 (gene 3576); experiment: BSK_3C_IL8: BioMAP Diversity Plus: 3C Assay for Interleukin-8 (IL8) Biomarker Activity (AID 2283020); conditions: primary human endothelial cells (HUVEC); actives raise or lower the signal
Procedure, shortened: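 Primary human umbilical vein endothelial cells (3C system) were exposed to test chemical for 24 h, then IL-8 was quantified by ELISA. Responses were fitted bidirectionally against DMSO vehicle as baseline.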

[2] = read-out: Monokine induced gamma interferon (MIG), CXCL9 (gene 4283); experiment: BSK_3C_MIG: BioMAP Diversity Plus: 3C Assay for Monokine induced gamma interferon (MIG) Biomarker Activity (AID 2283021); conditions: primary human endothelial cells (HUVEC); actives raise or lower the signal;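 for AC50: MIG protein level measured by immunoassay in the treated endothelial cultures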
Procedure, shortened: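 Primary human umbilical vein endothelial cells in the 3C system were exposed to chemical for 24 h, after which MIG was quantified by ELISA. Activity was fitted bidirectionally against DMSO as negative control and baseline.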

[3] = target: human Vitamin D Receptor (VDR), VDR (gene 7421) (UniProt P11473); experiment: ATG_VDR_TRANS: Attagene TRANS-FACTORIAL HepG2 Assay for human Vitamin D Receptor (VDR) (AID 2283022; active = hit-call score of the fitted dose curve at least 0.9, where 1 is the maximum)
Procedure, shortened: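 HepG2 cells were transiently transfected with GAL4-UAS reporter units and a chimeric VDR-Gal4 construct, then dosed for 24 hours. Reporter mRNA was quantified by RT-PCR, fluorescent labeling, HpaI digestion and capillary electrophoresis; gain of signal analysed vs DMSO.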

[4] = BSK_3C_SRB: Viability Assessment in the BioMAP Diversity Plus: 3C Assay (AID 2283023); conditions: primary human endothelial cells (HUVEC);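 note: fitted both ways against DMSO so a hit may be signal rise or drop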
Procedure, shortened: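 Human umbilical vein endothelial cells in the 3C system, treated 24 h. Total protein measured by 0.1% sulforhodamine B staining after 10% TCA fixation, read at 560 nm; bidirectional fit versus DMSO.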

[5] = read-out: Matrix Metallopeptidase 1 (MMP1), MMP1 (gene 4312); experiment: BSK_BE3C_MMP1: BioMAP Diversity Plus: BE3C Assay for Matrix Metallopeptidase 1 (MMP1) Biomarker Activity (AID 2283024); conditions: primary human bronchial epithelial cells; actives raise or lower the signal
Procedure, shortened: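 Primary human bronchial epithelial cells were dosed with test chemicals, and MMP1 levels were measured by ELISA 24 h later. Data were fitted bidirectionally against DMSO as the negative control and activity baseline.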

[6] = BSK_3C_Vis: BioMAP Diversity Plus: 3C Assay for Morphology Visualization (AID 2283025); conditions: primary human endothelial cells (HUVEC);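 note: fitted both ways so gain or loss versus DMSO counts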
Procedure, shortened: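 Human umbilical vein endothelial cells in the 3C system were imaged by light microscopy 24 h after chemical dosing to record cell morphology. Activity was fitted bidirectionally against DMSO as negative control and baseline; the endpoint serves as a background control.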

[7] = read-out: Pselectin, SELP (gene 6403); experiment: BSK_4H_Pselectin: BioMAP Diversity Plus: 4H Assay for Pselectin Biomarker Activity (AID 2283026); conditions: primary human endothelial cells (HUVEC); actives raise or lower the signal
Procedure, shortened: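 Primary human umbilical vein endothelial cells were exposed to test chemical for 24 h, then cell-surface P-selectin was quantified by ELISA. Activity was fitted bidirectionally against DMSO as negative control and baseline.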

[8] = BSK_4H_SRB: Viability Assessment in the BioMAP Diversity Plus: 4H Assay (AID 2283027); conditions: primary human endothelial cells (HUVEC);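 note: cells exposed to compound for 24 h before staining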;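 for AC50: curves fitted both ways versus DMSO so AC50 may be loss or gain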
Procedure, shortened: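 Human umbilical vein endothelial cells were dosed with chemical and, after 24 h, fixed with 10% TCA, stained with 0.1% sulforhodamine B, and read at 560 nm to give total protein as a cytotoxicity measure. Bidirectional fitting relative to DMSO control.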

[9] = BSK_BE3C_SRB: Viability Assessment in the BioMAP Diversity Plus: BE3C Assay (AID 2283028); conditions: primary human bronchial epithelial cells;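 for AC50: fitted both ways so AC50 may mark signal gain or loss versus DMSO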
Procedure, shortened: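 Human bronchial epithelial primary cells in confluent culture, 24 h after chemical dosing; total protein by 0.1% SRB staining after 10% TCA fixation, read at 560 nm. Bidirectional fitting versus DMSO baseline.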

[10] = read-out: Thrombomodulin, THBD (gene 7056); experiment: BSK_3C_Thrombomodulin: BioMAP Diversity Plus: 3C Assay for Thrombomodulin Biomarker Activity (AID 2283029); conditions: primary human endothelial cells (HUVEC); actives raise or lower the signal
Procedure, shortened: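 Primary human umbilical vein endothelial cells (3C system) were exposed to chemical for 24 h, then thrombomodulin levels were measured by ELISA. Activity was fitted bidirectionally against the DMSO negative control as baseline.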

[11] = read-out: Urokinase-type plasminogen activator receptor (uPAR), PLAUR (gene 5329); experiment: BSK_4H_uPAR: BioMAP Diversity Plus: 4H Assay for Urokinase-type plasminogen activator receptor (uPAR) Biomarker Activity (AID 2283030); conditions: primary human endothelial cells (HUVEC); actives raise or lower the signal
Procedure, shortened: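 Human umbilical vein endothelial cells in the 4H system, 24 h after chemical dosing. Cell-surface uPAR measured by ELISA, fitted in both directions versus DMSO; cytotoxicity checked by SRB total protein in parallel cultures.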

[12] = read-out: Vascular endothelial growth factor receptor 2 (Homo sapiens) (UniProt P35968); experiment: BSK_4H_VEGFRII: BioMAP Diversity Plus: 4H Assay for Vascular endothelial growth factor receptor 2 (VEGFR2) Biomarker Activity (AID 2283031); conditions: primary human endothelial cells (HUVEC); actives raise or lower the signal
Procedure, shortened: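 Primary human umbilical vein endothelial cells (4H system), 24 h exposure; cell-surface VEGFR2 measured by ELISA. Bidirectional fitting versus DMSO; cytotoxicity checked in parallel by SRB total-protein staining.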

[13] = read-out: Human Leukocyte Antigen - DR isotype (HLADR), HLA-DRA (gene 3122); experiment: BSK_BE3C_HLADR: BioMAP Diversity Plus: BE3C Assay for Human Leukocyte Antigen - DR isotype (HLADR) Biomarker Activity (AID 2283032); conditions: primary human bronchial epithelial cells; actives raise or lower the signal
Procedure, shortened: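 Human primary bronchial epithelial cells in the BE3C system were exposed to chemicals for 24 h, after which HLA-DR levels were quantified by ELISA. Activity was fitted bidirectionally, gain or loss of signal, against DMSO as negative control and baseline.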

[14] = read-out: Vascular cell adhesion molecule 1 (VCAM1), VCAM1 (gene 7412); experiment: BSK_4H_VCAM1: BioMAP Diversity Plus: 4H Assay for Vascular cell adhesion molecule 1 (VCAM1) Biomarker Activity (AID 2283033); conditions: primary human endothelial cells (HUVEC); actives raise or lower the signal
Procedure, shortened: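 Primary human umbilical vein endothelial cells were exposed to chemicals for 24 h, after which VCAM-1 was quantified by ELISA. Responses were fitted bidirectionally against DMSO as negative control and activity baseline.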

[15] = read-out: Interferon-gamma inducible Protein 10 (IP10), CXCL10 (gene 3627); experiment: BSK_BE3C_IP10: BioMAP Diversity Plus: BE3C Assay for Interferon-gamma inducible Protein 10 (IP10) Biomarker Activity (AID 2283034); conditions: primary human bronchial epithelial cells; actives raise or lower the signal
Procedure, shortened: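 Human primary bronchial epithelial cells were exposed to chemicals for 24 hours, after which IP-10 levels were measured by ELISA. Data were fitted bidirectionally against DMSO, which served as the negative control and activity baseline.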

[16] = read-out: Monokine induced gamma interferon (MIG), CXCL9 (gene 4283); experiment: BSK_BE3C_MIG: BioMAP Diversity Plus: BE3C Assay for Monokine induced gamma interferon (MIG) Biomarker Activity (AID 2283035); conditions: primary human bronchial epithelial cells; actives raise or lower the signal
Procedure, shortened: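 ELISA read-out of MIG in human lung bronchial epithelial primary cultures, 24 h post-dosing. Bidirectional curve fit vs DMSO baseline.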

[17] = read-out: Transforming growth factor beta 1 (TGFb1), TGFB1 (gene 7040); experiment: BSK_BE3C_TGFb1: BioMAP Diversity Plus: BE3C Assay for Transforming growth factor beta 1 (TGFb1) Biomarker Activity (AID 2283036); conditions: primary human bronchial epithelial cells; actives raise or lower the signal
Procedure, shortened: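 Human primary bronchial epithelial cells (BE3C system) were dosed with chemical and TGF-b1 levels measured by ELISA at 24 h. Activity was fitted bidirectionally relative to DMSO negative control as baseline.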

[18] = read-out: Plasminogen activator inhibitor-1 (PAI1), SERPINE1 (gene 5054); experiment: BSK_BE3C_PAI1: BioMAP Diversity Plus: BE3C Assay for Plasminogen activator inhibitor-1 (PAI1) Biomarker Activity (AID 2283037); conditions: primary human bronchial epithelial cells; actives raise or lower the signal
Procedure, shortened: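 Human primary bronchial epithelial cells were exposed to chemical for 24 h, then PAI-1 was quantified by ELISA. Activity was fitted bidirectionally relative to the DMSO negative control baseline.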

[19] = read-out: urokinase plasminogen activator (uPA), PLAU (gene 5328); experiment: BSK_BE3C_uPA: BioMAP Diversity Plus: BE3C Assay for urokinase plasminogen activator (uPA) Biomarker Activity (AID 2283038); conditions: primary human bronchial epithelial cells; actives raise or lower the signal
Procedure, shortened: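 Primary human bronchial epithelial cells, uPA measured by ELISA 24 h after dosing. Bidirectional change relative to DMSO; cytotoxicity checked in parallel cultures by sulforhodamine B total-protein staining.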

[20] = read-out: Urokinase-type plasminogen activator receptor (uPAR), PLAUR (gene 5329); experiment: BSK_BE3C_uPAR: BioMAP Diversity Plus: BE3C Assay for Urokinase-type plasminogen activator receptor (uPAR) Biomarker Activity (AID 2283039); conditions: primary human bronchial epithelial cells; actives raise or lower the signal
Procedure, shortened: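 Primary human bronchial epithelial cells were dosed with chemical and harvested 24 h later; uPAR was quantified by ELISA. Activity was fitted bidirectionally against DMSO as negative control and baseline.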

Measured: AC50

Sequence of human Vitamin D Receptor (VDR), VDR (gene 7421) (P11473 whole entry, looked up, the tested form may be a part): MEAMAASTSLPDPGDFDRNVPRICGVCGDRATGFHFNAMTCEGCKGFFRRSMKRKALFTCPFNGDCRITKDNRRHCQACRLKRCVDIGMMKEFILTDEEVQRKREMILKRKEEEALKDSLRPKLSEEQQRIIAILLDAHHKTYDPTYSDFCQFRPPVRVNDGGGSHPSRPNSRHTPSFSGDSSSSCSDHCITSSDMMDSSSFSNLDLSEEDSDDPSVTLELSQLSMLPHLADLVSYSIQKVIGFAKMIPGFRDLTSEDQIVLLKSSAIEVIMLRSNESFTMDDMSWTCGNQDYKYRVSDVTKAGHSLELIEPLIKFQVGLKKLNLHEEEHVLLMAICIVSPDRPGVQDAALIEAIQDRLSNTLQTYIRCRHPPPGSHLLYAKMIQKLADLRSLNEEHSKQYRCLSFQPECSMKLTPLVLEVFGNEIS

CC[C@H](c1ccc(O)cc1)[C@@H](CC)c1ccc(O)cc1
active: [1] 33.6 µM | [2] 37.4 µM | [4] 27.9 µM | [5] 38 µM | [6] 22.3 µM | [7] 20.3 µM | [8] 30.6 µM | [9] 35.8 µM | [10] 31 µM | [11] 26 µM | [13] 19.1 µM | [14] 30.7 µM | [15] 20.1 µM | [16] 34.5 µM | [17] 27.9 µM | [18] 22.9 µM | [19] 37.2 µM | [20] 37.8 µM
inactive: [3] | [12]

Nc1cccc2c(N)cccc12
inactive: [1] | [2] | [3] | [4] | [5] | [6] | [7] | [8] | [9] | [10] | [11] | [12] | [13] | [14] | [15] | [16] | [17] | [18] | [19] | [20]

CC(=O)NC1(c2cccc(F)c2)CCN(CC[C@@]2(c3ccc(Cl)c(Cl)c3)CN(c3ccccc3)C(=O)CO2)CC1
active: [1] 17.8 µM | [4] 21.6 µM | [6] 12.7 µM | [7] 20.4 µM | [8] 20.3 µM | [11] 16.6 µM | [13] 24.5 µM | [14] 27.8 µM | [15] 26 µM | [16] 26.9 µM | [18] 16.6 µM | [19] 16.6 µM | [20] 16.6 µM
inactive: [2] | [3] | [5] | [9] | [10] | [12] | [17]

— PubChem BioAssay (EPA / NIEHS)
